Sa growth 42C: S. aureus growth inhibition at 42 and 30 °C, primary screen, LtaS inhibitor project, RN4220, two temperatures; OD600, 20 h, 42 °C; active compounds read low; relative growth, % (concentration not given with the values); 0.53% of 170,000 active; AID 720641, 2013;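 active = relative growth at most 50% at the other temperature and 20+ points below 30 °C, or under 10% at both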
Sa helicase inh: inhibitors of S. aureus replicative helicase, primary screen, biochemical, fluorescence unwinding readout; replicative DNA helicase (DnaC/DnaB), Staphylococcus aureus; purified S. aureus helicase, fluorescence unwinding assay; inhibition, % (concentration not given with the values); 0.05% of 120,000 active; AID 485395, 2010; in the data active = inhibition above about 25%, passing the limit was not always enough;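 note: 0% = mean of negative control wells and 100% = mean of positive control wells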
Numbers without * were called inactive; . = not tested or not shown; ! = not active in a repeat. Hits are enriched below; roughly 0.52% of the tested compounds scored in any of these assays.

SMILES	Sa growth 42C	Sa helicase inh
COc1cccc(CSc2nnc(Cc3cccs3)n2C2CCCCC2)c1	5.8*	0.0
CC(C)(C)CC(C)(C)c1ccc(OCCOCC[N+](C)(C)Cc2ccccc2)cc1	-0.3*	.
CCCCN1C(C(=O)c2ccccc2)=C(OC(=O)CC)c2ccccc2S1(=O)=O	8.2*	.
Clc1cc2c(c3ncccc13)OCN(CC1CCCO1)C2 (stereo not given)	1.0*	-13.0
CC1CCCCN1C(=O)Nc1c[nH]c2ccccc12 (stereo not given)	2.7*	6.0
CC(C)CCNC(=O)C1C2C(=O)N(Cc3ccccc3)CC23C=CC1(C)O3 (stereo not given)	88.4	0.0
CCOC(=O)C1=C(c2ccccc2)NC(SCC(=O)Nc2ccc(F)cc2)=C(C#N)C1c1ccco1 (stereo not given)	111.7	17.0
Oc1ccccc1C(Nc1ccccn1)c1ccc2cccnc2c1O (stereo not given)	4.8*	1.0
CC1CCCCC1NC(=O)CCCn1c(=O)[nH]c2ccsc2c1=O (stereo not given)	98.3	8.0
O=C(Oc1ccccc1Cl)c1cc(-c2ccc3c(c2)OCCO3)on1	-0.1*	.
Cc1cc(C(=O)CSc2nc(N)nc(N)n2)c(C)n1CCC1=CCCCC1	107.0	-18.0
O=C(/C=C/C=C/c1ccccc1)c1ccncc1	1.0*	0.0
Clc1cccc(NCc2cccc3c2CN(CC2CCCO2)C3)c1 (stereo not given)	100.2	0.0
C[C@H]1COc2c(C3(N)CC3)c(F)cc3c(=O)c(C(=O)O)cn1c23	-0.9*	.
Cc1cnc(NC(=O)CCN2C(=O)c3ccccc3C2=O)s1	105.4	-11.0
COc1ccc(-c2cc(=NC(CC(C)C)C(=O)O)c3cc(C)ccc3o2)cc1 (stereo not given)	92.3	7.0
CC(=O)Oc1ccccc1C(=O)Nc1ccc(OC(F)F)cc1	4.2*	-19.0
CCC(=O)Nc1ccc(C2=CSC3=NS(=O)(=O)CCN23)cc1	96.7	1.0
O=C(O)/C=C/C(=O)N1CCN(Cc2ccccc2)CC1	94.0	11.0
CCCCC(=O)NC(c1ccco1)c1cc(Cl)c2cccnc2c1O (stereo not given)	20.4*	-25.0
CCOC(=O)/C(C#N)=C/Nc1cnc(N(C)C)c(C(F)(F)F)c1	93.5	-16.0
CCn1c(O)c(N=NC(N)=S)c2ccccc21	63.5	9.0
CCCN1C(C(=O)c2ccccc2)=C(OC(=O)c2ccc(F)cc2)c2ccccc2S1(=O)=O	25.9	.
CCCCCNC(=O)CCCCCn1c(=O)[nH]c2ccsc2c1=O	95.0	.
c1ccn2cc(CN3CCCCC3)nc2c1	99.5	7.0
SMILES	Sa growth 42C	Sa helicase inh
CC1Cc2ccccc2N1C(=O)Nc1ccc(Cl)c(Cl)c1 (stereo not given)	107.2	-1.0
O=C(O)c1c2c(nc3ccccc13)Cc1ccccc1-2	84.9	-5.0
c1csc(-c2nc3cnccn3c2NC2CCCCC2)c1	85.8	12.0
Cc1ccc(C(=O)NC2CCOc3ccccc32)o1 (stereo not given)	84.3	7.0
Cn1c(=O)oc2cc(S(=O)(=O)N3CCCC(C(=O)NN4CCOCC4)C3)ccc21 (stereo not given)	90.5	12.0
CCOC(=O)c1ccc2nc(C(F)(F)F)nc(NCCCN3CCOCC3)c2c1	85.3	-2.0
CCC(=O)NC(c1ccco1)c1cc(Cl)c2cccnc2c1O (stereo not given)	71.7	5.0
COc1cccc(-n2nnnc2S(=O)(=O)Cc2ccccc2)c1	-1.1*	2.0
Cc1cccc(NC(=O)NC(=O)c2ccc(C(C)(C)C)s2)n1	89.8	.
CN(C)C(=S)SCC(=O)NC1CCCCCC1	78.1	24.0
S=C(Nc1cccc(Cl)c1)Nc1cccc(Cl)c1	0.0*	.
Clc1cccc(Cl)c1OCCCn1ccnc1	102.8	-19.0
CCOc1ccc2c(c1)s/c(=N\C(=S)NC(=O)CN1C(=O)CCC1=O)n2C	109.2	19.0
C=CCN(CC=C)Cn1[nH]c(-c2cccs2)nc1=S	37.8*	-3.0
N#Cc1cc(-c2ccc(Cl)cc2)no1	103.3	7.0
CC[n+]1c(C)sc2cc(SC)c(OC)cc21	1.8*	10.0
CCN1CCN(c2cc3c(cc2F)c(=O)c(S(=O)(=O)c2ccc(OC)cc2)cn3C)CC1	97.6	-33.0
CCNC(=O)C(C)NC1CCN(C(C)C)CC1 (stereo not given)	96.8	-14.0
CC1CCC(C(C)C)C(NC(=S)Nc2cccc(F)c2)C1 (stereo not given)	-0.8*	.
O=c1[nH]c(C(F)(F)F)nc2c1cnn2-c1ccccc1	103.5	-22.0
O=C(Nc1cc(Cl)cc(Cl)c1)C1CC1	78.8	.
Cc1oc2c(c1C(=O)NCCc1ccccc1)C(=O)c1ccccc1C2=O	15.1	4.0
CCOc1ccc(-c2nnc(N(C(=O)C3CCC3)C(C)C)s2)cc1	104.5	3.0
c1cncc(-c2nc(Nc3ccc4c(c3)OCO4)c3ccccc3n2)c1	46.5	1.0
NCc1ccc(OCc2ccc(F)cc2)cc1	97.1	6.0
SMILES	Sa growth 42C	Sa helicase inh
COC(=O)C1=C(C)Nc2ncnn2C1/C=C/c1ccccc1 (stereo not given)	112.0	6.0
O=c1cc(-c2ccccc2)c2ccc(O)c(O)c2o1	.	58.0*
CCNc1nc(SCc2ccc(Cl)cc2)nc2sc3c(c12)CCN(C)C3	10.0*	.
Cc1ccc2nc(N3CCCC3)nc(-c3ccccc3)c2c1	81.8	6.0
CCOC(=O)c1c(-c2ccc(C)o2)csc1NC(=S)NC(=O)N(C)C	-0.6*	10.0
COc1nncc(-c2cnnc(SC)n2)n1	0.1*	8.0
CCOC(=O)c1sc(-c2ccccc2)cc1N	.	7.0
Cc1oc2c(c1C(=O)NC1CCCCC1)C(=O)c1ccccc1C2=O	8.8*	-2.0
Cc1cn(C2CC(O)C(CO)O2)c(=O)[nH]c1=O (stereo not given)	80.6	16.0
CCOc1ccc(NC(=S)NCCCn2ccnc2)cc1	97.1	5.0
O=C(N=Nc1c2ccccc2c2nc3no[nH]c3nc12)c1ccccc1O	0.6*	-28.0
CS(=O)(=O)c1ccc(C(=O)NCCc2ccc(S(N)(=O)=O)cc2)cc1	91.7	-23.0
Nc1ccccc1N1CCCC1	2.8*	11.0
C=CCSc1ncc2c(=S)[nH]c(=S)[nH]c2n1	0.0*	.
COC(=O)c1ccc2c(=O)[nH]c(COC(=O)CNC(=O)c3cccs3)nc2c1	82.7	32.0*
O=C1/C(=C/c2cccnc2)SC(=S)N1C1CCCC1	7.2*	8.0
CCOc1ccc2ccccc2c1C=C1C(=O)N(C)C(=S)N(C)C1=O	88.7	12.0
CCN(CC)C(=O)c1cc(-c2ccccc2O)on1	116.5	4.0
Cc1ccccc1OC(=O)c1cc(-c2ccc3c(c2)OCCO3)on1	45.3	.
CC1CC(C(F)(F)F)n2ncnc2N1C(=O)CSc1nc2ccccc2o1 (stereo not given)	85.4	1.0
CN(C)CCOc1ccc(/C(=C(/CCCl)c2ccccc2)c2ccccc2)cc1	7.1*!	.
COC(=O)c1c2c(n3ccccc13)C(=O)c1ccccc1C2=O	.	-65.0
COC(=O)c1cscc1OC(=O)c1ccc(C(F)(F)F)cc1	21.4*	.
CC(C)c1ccc(OC(=O)c2cc(-c3ccc4c(c3)OCCO4)on2)cc1	82.7	.
CN(C)/C=N/c1nc2ccccc2s1	60.8	11.0
COc1ccccc1NC(=O)N(Cc1cc2c(C)ccc(C)c2[nH]c1=O)CC1CCCO1 (stereo not given)	88.6	8.0
Cc1cccc(C)c1-n1nnnc1S(=O)(=O)Cc1ccccc1Cl	96.2	-3.0
CCC(=O)N(c1nnc(-c2cc(OC)c(OC)c(OC)c2)s1)C1CCCC1	101.9	11.0
